A short description of test [1]: antimalarial activity against Dd2 strain (AID 2302;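 active = growth inhibition above 50% at the single 2 µM test dose, taken to imply half-maximal potency below 2 µM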;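 note: 0% = DMSO untreated growth and 100% = chloroquine plus artemisinin killed control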). As to conditions: P. falciparum Dd2 in RBCs, LDH growth readout, 72 h; at 2 µM; stronger effect = higher value.
A short description of test [2]: human hepatoma cell viability loss – ATP luminescence, cytotoxicity control for P. falciparum antimalarial project, primary screen (AID 2303;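 active = inhibition above 50%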;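 note: 0% = DMSO wells and 100% = digitonin-killed cells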). As to conditions: HepG2 viability, 24-48 h, at 10 µM, stronger effect = higher value.
Test [3] has as its target L-lactate dehydrogenase (Plasmodium falciparum (isolate CDC / Honduras)) (UniProt Q27743). The experiment in a line: PfLDH activity inhibition – cell lysate, 3D7 strain, counter-screen for P. falciparum growth inhibition project (AID 2304).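 Note: 0% = vehicle and 100% = reference inhibitor.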 The note with it: P. falciparum 3D7 crude extract, LDH APAD/NBT absorbance; at 2 µM; stronger effect = higher value.
Test [4] is described as follows: inhibition of 3D7 malaria parasite growth – strain 3D7 (AID 2306).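 Note: 0% = DMSO wells and 100% = chloroquine plus artemisinin control wells.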 The note with it: P. falciparum 3D7 erythrocytic growth, LDH absorbance, 72 h; at 2 µM; stronger effect = higher value.
In test [5] the target is Calcium-dependent protein kinase 1 (Plasmodium falciparum (isolate 3D7)) (UniProt P62344). In words: PfCDPK1 kinase inhibitors, biochemical, TCAMS library (AID 1159585; cut-off not given, nearly all actives have IC50 up to about 0.98 µM;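 note: inhibitors leave more ATP so luminescence rises with inhibition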). The note with it: recombinant PfCDPK1, Kinase-Glo ATP depletion luminescence.
The target in test [6] is Plasmodium falciparum protein kinase 6 (PK6, PF3D7_1337100) (UniProt Q8IDW1). In words: PfPK6 kinase inhibitors, biochemical, TCAMS library (AID 1159586). As to conditions: recombinant PfPK6, Kinase-Glo ATP depletion luminescence.
Test [7] addresses Protein kinase 7 (PK7), Plasmodium falciparum 3D7 (PF3D7_0213400) (UniProt Q7YTF7). The experiment in a line: inhibition of Plasmodium PK7 catalytic activity – biochemical, TCAMS antimalarial set, Kinase-Glo luminescence (AID 1159587). The note with it: recombinant PfPK7, Kinase-Glo ATP depletion luminescence.
Test [8] addresses Calcium-dependent protein kinase 4 (Plasmodium falciparum (isolate 3D7)) (UniProt Q8IBS5). In words: PfCDPK4 kinase inhibitors, biochemical, TCAMS library (AID 1159588; cut-off not given, nearly all actives have IC50 up to about 0.91 µM). The note with it: recombinant PfCDPK4, Kinase-Glo ATP depletion luminescence.

Each structure is given as a SMILES string. A number with no mark means an inactive call. For some assays here: Measured potencies and affinities stand elsewhere. Calls of active or inactive are those of the source. Unless noted, the rule behind the calls is not given here.

Calcium-dependent protein kinase 1 (Plasmodium falciparum (isolate 3D7)), sequence (P62344 whole entry, looked up): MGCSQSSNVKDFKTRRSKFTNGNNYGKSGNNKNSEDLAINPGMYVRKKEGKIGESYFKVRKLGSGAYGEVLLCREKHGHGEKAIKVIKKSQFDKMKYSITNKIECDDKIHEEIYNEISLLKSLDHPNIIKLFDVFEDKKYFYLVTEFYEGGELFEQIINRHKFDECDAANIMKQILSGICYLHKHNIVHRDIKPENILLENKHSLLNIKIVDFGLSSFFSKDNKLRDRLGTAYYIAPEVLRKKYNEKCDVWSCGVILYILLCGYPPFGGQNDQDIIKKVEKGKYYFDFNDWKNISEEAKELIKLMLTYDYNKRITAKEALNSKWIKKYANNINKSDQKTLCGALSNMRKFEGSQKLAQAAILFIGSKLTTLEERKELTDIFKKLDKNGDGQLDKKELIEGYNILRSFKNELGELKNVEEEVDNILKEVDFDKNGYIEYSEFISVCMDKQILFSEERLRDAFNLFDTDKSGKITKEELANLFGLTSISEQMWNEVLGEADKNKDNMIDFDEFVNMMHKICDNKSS
Calcium-dependent protein kinase 4 (Plasmodium falciparum (isolate 3D7)), sequence (Q8IBS5 whole entry, looked up): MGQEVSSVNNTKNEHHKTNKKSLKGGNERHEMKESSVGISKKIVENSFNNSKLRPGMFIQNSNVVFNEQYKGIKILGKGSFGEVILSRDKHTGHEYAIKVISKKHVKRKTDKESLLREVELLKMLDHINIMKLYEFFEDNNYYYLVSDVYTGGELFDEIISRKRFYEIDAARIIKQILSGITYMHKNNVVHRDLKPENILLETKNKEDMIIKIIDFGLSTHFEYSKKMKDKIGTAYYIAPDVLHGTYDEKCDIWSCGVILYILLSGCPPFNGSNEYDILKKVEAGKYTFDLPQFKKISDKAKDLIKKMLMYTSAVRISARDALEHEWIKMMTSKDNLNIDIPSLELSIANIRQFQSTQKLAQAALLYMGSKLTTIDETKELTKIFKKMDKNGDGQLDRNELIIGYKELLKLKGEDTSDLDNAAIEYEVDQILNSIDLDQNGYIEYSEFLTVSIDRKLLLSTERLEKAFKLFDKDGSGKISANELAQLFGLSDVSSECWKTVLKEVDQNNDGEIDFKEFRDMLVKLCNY
Protein kinase 7 (PK7), Plasmodium falciparum 3D7 (PF3D7_0213400), sequence (Q7YTF7 1-343): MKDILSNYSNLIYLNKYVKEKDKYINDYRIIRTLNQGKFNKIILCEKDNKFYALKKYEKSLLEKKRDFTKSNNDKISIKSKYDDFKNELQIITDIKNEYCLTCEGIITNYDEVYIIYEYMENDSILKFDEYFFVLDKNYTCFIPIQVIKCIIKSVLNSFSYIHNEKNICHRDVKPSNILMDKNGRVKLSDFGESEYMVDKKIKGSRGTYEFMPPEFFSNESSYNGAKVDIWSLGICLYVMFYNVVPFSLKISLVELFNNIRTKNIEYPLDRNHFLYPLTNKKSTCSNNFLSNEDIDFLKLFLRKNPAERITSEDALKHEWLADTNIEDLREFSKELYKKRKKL
Plasmodium falciparum protein kinase 6 (PK6, PF3D7_1337100), sequence (Q8IDW1 1-305): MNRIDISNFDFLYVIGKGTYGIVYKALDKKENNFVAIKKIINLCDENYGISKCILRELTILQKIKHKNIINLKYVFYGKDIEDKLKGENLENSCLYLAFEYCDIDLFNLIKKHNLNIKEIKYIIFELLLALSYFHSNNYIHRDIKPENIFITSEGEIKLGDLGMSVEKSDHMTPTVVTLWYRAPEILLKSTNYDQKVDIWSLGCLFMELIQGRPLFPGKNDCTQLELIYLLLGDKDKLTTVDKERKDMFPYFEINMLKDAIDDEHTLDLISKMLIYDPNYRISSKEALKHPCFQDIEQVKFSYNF
L-lactate dehydrogenase (Plasmodium falciparum (isolate CDC / Honduras)), sequence (Q27743 whole entry, looked up): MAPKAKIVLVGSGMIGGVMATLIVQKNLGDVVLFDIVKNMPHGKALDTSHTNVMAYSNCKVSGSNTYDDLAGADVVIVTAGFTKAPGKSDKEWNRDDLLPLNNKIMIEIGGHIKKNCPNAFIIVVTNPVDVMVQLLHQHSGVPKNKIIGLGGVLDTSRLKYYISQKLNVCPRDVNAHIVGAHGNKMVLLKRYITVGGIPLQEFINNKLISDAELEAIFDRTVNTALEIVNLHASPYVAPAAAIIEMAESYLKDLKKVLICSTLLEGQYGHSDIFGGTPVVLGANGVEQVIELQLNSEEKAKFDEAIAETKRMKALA

Regarding `Oc1ccc(CCCNc2nc(NCc3cccc4ccccc34)nc(NC3CCNCC3)n2)cc1`, the growth inhibition in test [1] is -3%; in test [4], 91% (active). Also, the inhibition is 8% in test [2] and 1% in test [3]. The result in test [5], in test [6], in test [7] and in test [8] was inactive.

Regarding `Fc1ccc2nc(-c3cccc(-c4cccc(CNCC5CCCO5)c4)c3)[nH]c2c1` (configuration not stated), the growth inhibition was 94% (active) in test [1] and 99% (active) in test [4]. The inhibition in test [2] is 40%; in test [3], 3%. The result in test [5], in test [6], in test [7] and in test [8] was inactive.

Regarding `Clc1ccc(-c2cnc3ccc(NCc4ccncc4)nn23)cc1`, the growth inhibition in test [1] and in test [4] was 98% (active) throughout. For the same molecule, the inhibition was 25% in test [2] and 2% in test [3]. For the same molecule, the outcome in test [5], in test [6], in test [7] and in test [8] was inactive.

Take `CC(C)CCNc1nc(NCCc2ccccc2)c2cc(O)ccc2n1`: the growth inhibition in test [1] is 97% (active); in test [4] it was 101% (active). The results for the inhibition in test [2] and in test [3] were 6% and 7%, respectively. The outcome in test [5], in test [6], in test [7] and in test [8] was inactive.

On to `COc1cc(Cn2ccc3c4c(N)nc(N)nc4ccc32)cc(OC)c1OC`, for which the growth inhibition was 97% (active) in test [1] and 94% (active) in test [4]. Moreover, the inhibition in test [2] was 66% (active); in test [3], 3%. Besides, the result in test [5], in test [6], in test [7] and in test [8] was inactive.

`CCOC(=O)NOC(C(=O)O)c1ccccc1` (configuration not stated): the growth inhibition in test [1] was 17%; in test [4], 99% (active). The inhibition in test [2] is 4%; in test [3], -1%. The result in test [5], in test [6], in test [7] and in test [8] was inactive.

As to `COc1ccc(CNC2Cc3ccccc3C2)cc1-c1ccc(S(=O)(=O)NCc2ccccc2)s1`, the growth inhibition is 25% in test [1] and 97% (active) in test [4]. The results for the inhibition in test [2] and in test [3] were 22% and 4%, respectively. For the same molecule, the outcome in test [5], in test [6], in test [7] and in test [8] was inactive.

Consider `CCN(CC)CCN(Cc1ccc(-c2ccc(C(F)(F)F)cc2)cc1)C(=O)Cn1c(CCc2cccc(F)c2F)nc(=O)c2ccc(F)cc21`, for which the growth inhibition in test [1] is 41%; in test [4] it was 98% (active). Besides, the values for the inhibition in test [2] and in test [3] were 14% and 3%, respectively. Moreover, the result in test [5], in test [6], in test [7] and in test [8] was inactive.

In the case of `CC(C)CCn1c(Sc2ccc(C#N)c([N+](=O)[O-])c2)nnc1-c1cccc(Cl)c1`, the values for the growth inhibition in test [1] and in test [4] were 82% (active) and 96% (active), respectively. For the same molecule, the values for the inhibition in test [2] and in test [3] were 33% and 0%, respectively. The outcome in test [5], in test [6], in test [7] and in test [8] was inactive.

With `O=C(Nc1ccc2oc(-c3ccc(Cl)cc3Cl)nc2c1)c1ccc([N+](=O)[O-])o1`, the growth inhibition was 78% (active) in test [1] and 95% (active) in test [4]. Further, the inhibition in test [2] is 39%; in test [3] it was 3%. For the same molecule, the outcome in test [5], in test [6], in test [7] and in test [8] was inactive.

Regarding `c1ccc(Oc2ccc(Nc3ccnc4cc(-c5csc(CNCCN6CCOCC6)n5)ccc34)cc2)cc1`, the results for the growth inhibition in test [1] and in test [4] were 99% (active) and 101% (active), respectively. The inhibition in test [2] was -1%; in test [3], 0%. Besides, the result in test [5], in test [6], in test [7] and in test [8] was inactive.

Consider `Cc1cc(=O)c(-c2ccc(Oc3ccc(F)cc3)cc2)c(C)[nH]1`, for which the growth inhibition was 59% (active) in test [1] and 85% (active) in test [4]. The inhibition was -3% in test [2] and 3% in test [3]. In addition, the outcome in test [5], in test [6], in test [7] and in test [8] was inactive.

Turning to `CCN(CC)CCCC(C)Nc1ccnc2ccc(OC)cc12` (configuration not stated), the figures for the growth inhibition in test [1] and in test [4] were -3% and 102% (active), respectively. The inhibition in test [2] was 7%; in test [3], -2%. Also, the result in test [5], in test [6], in test [7] and in test [8] was inactive.

As to `CN1CCCN(Cc2ccc(-c3ccc(NC(=O)c4cccc(C#N)c4)cc3)cc2)CC1`, the growth inhibition in test [1] is 67% (active); in test [4], 97% (active). The values for the inhibition in test [2] and in test [3] were 46% and -8%, respectively. Further, the outcome in test [5], in test [6], in test [7] and in test [8] was inactive.

On to `C[C@@H](COc1ccc(-c2ccccc2)cc1)CON1C(N)=NC(N)=NC1(C)C`, for which the growth inhibition in test [1] and in test [4] was 96% (active) each time. The inhibition was 62% (active) in test [2] and 3% in test [3]. Further, the outcome in test [5], in test [6], in test [7] and in test [8] was inactive.

Regarding `CN1CCC[C@H]1COc1ccc(CN2CC[C@H](NC(=O)c3ccc(Cl)c(Cl)c3)C2)cc1Cl`, the growth inhibition in test [1] was 44%; in test [4], 97% (active). Also, the inhibition in test [2] was 53% (active); in test [3] it was -2%. Further, the outcome in test [5], in test [6], in test [7] and in test [8] was inactive.

As to `CC(C)(C)c1cc(C(=O)N2CCN(c3ncccc3C(F)(F)F)CC2)n(Cc2ccccc2)n1`, the growth inhibition in test [1] is 99% (active); in test [4], 100% (active). Moreover, the inhibition in test [2] was -8%; in test [3], 1%. Moreover, the outcome in test [5], in test [6], in test [7] and in test [8] was inactive.

On to `CC(C)Cc1cn(-c2nc(-c3nc4ccccc4[nH]3)cs2)c2ccncc12`, for which the growth inhibition was 99% (active) in test [1] and 102% (active) in test [4]. Moreover, the inhibition is 34% in test [2] and -2% in test [3]. Besides, the outcome in test [5], in test [6], in test [7] and in test [8] was inactive.

As to `O=C(Nc1ccc(S(=O)(=O)N2CCOCC2)cc1)c1cc(-c2cc(Cl)ccc2O)n[nH]1`, the growth inhibition in test [1] was 59% (active); in test [4] it was 96% (active). The inhibition in test [2] was 40%; in test [3], -3%. In addition, the result in test [5], in test [6], in test [7] and in test [8] was inactive.
